Test results published in PubChem BioAssay (NCI).
About 79,000 compounds went through this panel and 15% of them were active in at least one assay; those are over-represented in the sample as a whole. Calls of active or inactive are those of the source. Cut-off read from the data, not from the text of the source: active = growth inhibition above about 70%; inactive = the rest.

Columns and labels:
[1] = NCI Yeast Anticancer Drug Screen. Data for the rad52 strain (AID 147);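 note: 0% = growth of vehicle-treated control cultures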; conditions: S. cerevisiae rad52 mutant growth inhibition, hits give high values
Method in brief: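 Yeast strain carrying a DNA damage repair alteration was exposed to test compounds. Growth inhibition was measured relative to vehicle-treated controls.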

[2] = NCI Yeast Anticancer Drug Screen. Data for the wt1 strain (AID 149);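 note: 0% = growth of vehicle-treated wt1 cultures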; conditions: S. cerevisiae wt1 strain (SPY 50644) growth inhibition, hits give high values
Method in brief: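 wt1 strain grown with compound or vehicle; inhibition taken from the growth difference.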

[3] = NCI Yeast Anticancer Drug Screen. Data for the rad50EPP+ strain (AID 151);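 note: 0% = growth of vehicle-treated control cultures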; conditions: S. cerevisiae rad50 mutant strain, hits give high values
Method in brief: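 Yeast strain carrying rad50 alteration (rad50EPP+) exposed to compounds; growth inhibition measured relative to vehicle-treated controls.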

[4] = NCI Yeast Anticancer Drug Screen. Data for the mgt1 strain (AID 153); conditions: S. cerevisiae mgt1 mutant growth inhibition, hits give high values
Method in brief: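 Yeast mgt1 strain (DNA repair/cell-cycle alteration panel) exposed to compounds; growth inhibition measured relative to vehicle-treated controls.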

[5] = NCI Yeast Anticancer Drug Screen. Data for the rad50 strain (AID 155);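 note: 0% = growth of vehicle-only cultures of the same strain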; conditions: S. cerevisiae rad50 strain growth inhibition, hits give high values
Method in brief: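 DNA repair mutant yeast, compound exposure, growth read-out; inhibition is taken relative to vehicle.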

[6] = NCI Yeast Anticancer Drug Screen. Data for the mec2-1 strain (AID 157); conditions: S. cerevisiae mec2-1 strain, hits give high values
Method in brief: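 mec2-1 yeast strain, carrying an alteration in DNA damage repair or cell cycle control, was exposed to compounds; growth inhibition was measured relative to vehicle-treated controls.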

[7] = NCI Yeast Anticancer Drug Screen. Data for the rad14 strain (AID 159);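 note: 0% = growth of vehicle-treated control cultures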; conditions: S. cerevisiae rad14 strain growth inhibition, hits give high values
Method in brief: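 DNA repair-defective yeast, compound-exposed; % growth inhibition derived by comparison with vehicle-treated controls.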

[8] = NCI Yeast Anticancer Drug Screen. Data for the sgs1 mgt1 strain (AID 161);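 note: 0% = growth of cultures given vehicle only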; conditions: S. cerevisiae sgs1 mgt1 strain, hits give high values
Method in brief: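 Percent growth inhibition was derived by comparing compound-exposed mutant yeast with vehicle-exposed cultures. The strain carries alterations in DNA damage repair.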

[9] = NCI Yeast Anticancer Drug Screen. Data for the CLN2oe strain (AID 163);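 note: 0% = growth of vehicle-only control cultures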; conditions: S. cerevisiae CLN2oe strain, hits give high values
Method in brief: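 Yeast cells carrying a defined cell-cycle control alteration were exposed to test compounds. Growth inhibition was scored against vehicle-treated control cultures.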

[10] = NCI Yeast Anticancer Drug Screen. Data for the cln2 rad14 strain (AID 165);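 note: 0% = growth equal to vehicle treated cultures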; conditions: S. cerevisiae cln2 rad14 strain, hits give high values
Method in brief: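 Yeast carrying cln2 and rad14 alterations (cell cycle control and DNA damage repair) were exposed to compounds. Growth inhibition was measured against vehicle-treated controls.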

[11] = NCI Yeast Anticancer Drug Screen. Data for the bub3 strain (AID 167); conditions: S. cerevisiae bub3 mutant strain, hits give high values
Method in brief: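 In this screen, a yeast mutant lacking normal mitotic checkpoint function is challenged with compound. Relative growth versus vehicle gives the inhibition value.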

[12] = NCI Yeast Anticancer Drug Screen. Data for the wt2 strain (AID 169);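 note: 0% = growth of vehicle-treated yeast cultures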; conditions: S. cerevisiae wt2 strain growth inhibition, hits give high values
Method in brief: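 Yeast cells were exposed to test compounds, and growth inhibition was measured relative to vehicle-treated controls.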

[13] = NCI Yeast Anticancer Drug Screen. Data for the mlh1 strain (AID 171);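 note: 0% = growth of vehicle-treated control cultures of the same strain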; conditions: S. cerevisiae mlh1 strain growth inhibition, hits give high values
Method in brief: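 Yeast carrying a defined genetic alteration in DNA damage repair or cell cycle control were exposed to test compounds. Growth inhibition was measured relative to vehicle-treated controls.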

[14] = NCI Yeast Anticancer Drug Screen. Data for the sgs1 strain (AID 173);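 note: 0% = growth of vehicle-only control cultures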; conditions: S. cerevisiae sgs1 mutant, hits give high values
Method in brief: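 Yeast mutant strains carrying defined defects in DNA damage repair or cell cycle control were exposed to test compounds. Growth inhibition was scored against vehicle-treated controls.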

[15] = NCI Yeast Anticancer Drug Screen. Data for the mlh1 rad18 strain (AID 175); conditions: S. cerevisiae mlh1 rad18 strain growth inhibition, hits give high values
Method in brief: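 Growth inhibition of the yeast strain was measured after compound exposure and expressed relative to vehicle-treated controls. The strain carries defined defects in DNA damage repair.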

[16] = NCI Yeast Anticancer Drug Screen. Data for the rad18 strain (AID 177); conditions: S. cerevisiae rad18 mutant growth inhibition, hits give high values
Method in brief: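 Yeast carrying a defined DNA damage repair alteration were exposed to compounds. Growth inhibition was expressed relative to vehicle-treated controls.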

[17] = at 5.0 µM (retest, dose inferred, filed as 0.5)
[18] = at 50.0 µM (retest, dose inferred, filed as 5.0)

Measured: growth inhibition

Cc1c(C(=O)/C=C/c2ccccc2[N+](=O)[O-])[n+](=O)c2ccccc2n1[O-]
inactive: [2]; at 1.2 µM -1% | [2]; at 3.7 µM 22% | [2]; at 11.0 µM 42% | [2]; at 33.0 µM 49% | [2]; at 100.0 µM 60% | [3]; at 1.2 µM 41% | [3]; at 3.7 µM 67% | [4]; at 1.2 µM 10% | [4]; at 3.7 µM 61% | [5]; at 1.2 µM 66% | [5]; [17] 12% | [6]; at 1.2 µM 12% | [6]; at 3.7 µM 32% | [6]; [17] 2% | [7]; at 1.2 µM 37% | [7]; at 3.7 µM 61% | [8]; [17] 6% | [9]; at 1.2 µM 12% | [9]; at 3.7 µM 25% | [9]; at 11.0 µM 41% | [9]; at 33.0 µM 47% | [9]; at 100.0 µM 66% | [10]; [17] -4% | [10]; [18] 54% | [11]; at 1.2 µM -1% | [11]; at 3.7 µM 42% | [11]; [17] -3% | [11]; at 11.0 µM 29% | [11]; at 33.0 µM 33% | [11]; [18] 57% | [11]; at 100.0 µM 29% | [12]; at 1.2 µM 44% | [13]; at 1.2 µM 25% | [15]; [17] 8%
active: [1]; at 1.2 µM 78% | [1]; at 3.7 µM 90% | [1]; at 11.0 µM 93% | [1]; at 33.0 µM 93% | [1]; at 100.0 µM 93% | [3]; at 11.0 µM 77% | [3]; at 33.0 µM 76% | [3]; at 100.0 µM 79% | [4]; at 11.0 µM 93% | [4]; at 33.0 µM 94% | [4]; at 100.0 µM 96% | [5]; at 3.7 µM 86% | [5]; at 11.0 µM 90% | [5]; at 33.0 µM 91% | [5]; [18] 84% | [5]; at 50.0 µM 97.5% | [5]; at 100.0 µM 92% | [6]; at 11.0 µM 77% | [6]; at 33.0 µM 85% | [6]; [18] 83% | [6]; at 50.0 µM 90.5% | [6]; at 100.0 µM 89% | [7]; at 11.0 µM 73% | [7]; at 33.0 µM 74% | [7]; at 100.0 µM 76% | [8]; [18] 98% | [8]; at 50.0 µM 98% | [10]; at 50.0 µM 94.5% | [11]; at 50.0 µM 94.2% | [12]; at 3.7 µM 85% | [12]; at 11.0 µM 91% | [12]; at 33.0 µM 84% | [12]; at 100.0 µM 94% | [13]; at 3.7 µM 73% | [13]; at 11.0 µM 92% | [13]; at 33.0 µM 94% | [13]; at 100.0 µM 94% | [14]; at 1.2 µM 73% | [14]; at 3.7 µM 91% | [14]; at 11.0 µM 94% | [14]; at 33.0 µM 94% | [14]; at 100.0 µM 93% | [15]; [18] 94% | [15]; at 50.0 µM 98.2% | [16]; at 1.2 µM 84% | [16]; at 3.7 µM 90% | [16]; at 11.0 µM 92% | [16]; at 33.0 µM 92% | [16]; at 100.0 µM 93%
